# High-throughput results: PubChem BioAssay, Johns Hopkins Ion Channel Center
# KCNQ2 inh = KCNQ2 (rat) channel inhibition. O88943. CHO-K1 KCNQ2, FluxOR thallium flux, 20 min; hits give low values. B-score at 10 µM. actives 1.1% (n = 310,000);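 active = fluorescence ratio B-score at most minus 3 library SDs, with starting brightness B-score within 2 library SDs, cut at about -5.5 in these data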
# KCNQ2 enhance = enhances the rat KCNQ2 potassium channel; O88943; CHO-K1 KCNQ2, FluxOR thallium flux fluorescence; hits give high values; B-score at 10 µM; actives 0.54% (n = 310,000); AID 2239;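 active = fluorescence ratio B-score at least 3 SD of library B-scores, with initial fluorescence B-score within 3 of them, cut at about 5.3 in these data; same plate scores as AID 2156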;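 also: B-score of peak minus minimum over baseline fluorescence ratio after K+ and Tl+ stimulus; positive B-score means potentiation of KCNQ2 with more thallium influx and brighter signal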
# Kir21 conf inh = confirmation of mouse Kir2.1 potassium channel inhibitors; Kir2.1-expressing cells, FluxOR thallium flux fluorescence; hits give low values; actives 41% (n = 2,300); shares compounds with KCNQ2 enhance; Tl flux remaining, % of negative control (hits give low values), % at 10 µM;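 active = Primary-screen hit whose thallium flux fell at least 3 control SD below untreated wells in both duplicates, with normal baseline fluorescence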;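 also: 0% = blank wells without stimulus and 100% = stimulated no-compound controls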
# Target sequence (P35561 whole entry, looked up): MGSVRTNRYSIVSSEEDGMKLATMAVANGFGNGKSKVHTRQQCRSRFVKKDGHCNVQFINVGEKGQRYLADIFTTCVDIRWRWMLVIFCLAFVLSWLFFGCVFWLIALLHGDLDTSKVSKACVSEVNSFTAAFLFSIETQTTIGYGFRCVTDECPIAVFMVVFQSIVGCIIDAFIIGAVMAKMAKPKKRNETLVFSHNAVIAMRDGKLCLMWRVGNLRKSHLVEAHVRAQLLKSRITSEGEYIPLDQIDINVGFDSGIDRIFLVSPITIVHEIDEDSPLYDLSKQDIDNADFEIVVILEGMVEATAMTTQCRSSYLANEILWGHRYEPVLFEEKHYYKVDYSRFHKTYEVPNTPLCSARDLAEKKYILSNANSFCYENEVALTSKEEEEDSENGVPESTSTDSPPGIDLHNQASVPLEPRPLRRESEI
# HEK293 Tl flux = counter-screen for Kir2.1 inhibitors: effect in parental HEK293 cells; FluxOR thallium flux fluorescence; 0% = unstimulated blank wells; shares compounds with KCNQ2 enhance; actives 19% (n = 2,300); FluxOR signal as % of negative control (100 = no effect), % at 10 µM;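 active = dye signal at least 3 control SD above or below untreated wells in both duplicates, raw fluorescence within 3, either direction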;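 also: percent is based on the flux ratio of peak minus minimum fluorescence over baseline F0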
# CHO-K1 Tl ctr = alters thallium flux in parental CHO-K1 cells, KCNQ2 counter-screen | shares compounds with KCNQ2 enhance | actives 43% (n = 1,200) | FluxOR thallium flux fluorescence; zero = vehicle mean+3SD, 100% = vehicle-minus-blank window | activity increase over 3SD of controls, % at 10 µM;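 active = signal rise of at least 3 SD above the untreated control mean, in both duplicate wells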;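 also: counter screen of KCNQ2 potentiator hits so any rise reflects channel-independent effects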
# KCNQ1 sel pot = tests whether KCNQ2 potentiators also act on human KCNQ1 | shares compounds with KCNQ2 enhance | CHO KCNQ1 stable, FluxOR thallium flux fluorescence; beyond 3SD, as % of vehicle-control signal | activation over 3SD threshold, % at 10 µM | actives 28% (n = 1,200) | AID 2283;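 active = fluorescence ratio rise of at least 3 SD of vehicle wells above their mean, in both replicate wells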;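 also: 0% = vehicle mean plus 3 SD and 100% = vehicle minus unstimulated blank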
# KCNQ2 pot confirm = confirmation of rat KCNQ2 potassium channel potentiators | shares compounds with KCNQ2 enhance | CHO-KCNQ2 cells, FluxOR thallium flux fluorescence | potentiation, less the hit threshold, % at 10 µM | actives 68% (n = 1,200) | AID 2287;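 active = fluorescence ratio rising 3 SD or more over the vehicle control mean in both replicates, plus primary screen hit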;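 also: peak minus minimum thallium fluorescence divided by baseline after K/Tl stimulus; 0% = vehicle mean plus 3 SD and 100% = vehicle minus unstimulated blank difference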
# Kir21 spec = selectivity of KCNQ2 potentiators: effect on mouse Kir2.1. shares compounds with KCNQ2 enhance. HEK293 Kir2.1, FluxOR thallium flux fluorescence. activity over 3SD threshold, % at 10 µM. actives 2% (n = 1,200);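 active = fluorescence ratio rise of at least 3 SD above the vehicle-control mean, seen in both replicates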;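 also: 0% = vehicle mean plus 3 SD and 100% = vehicle minus no-stimulus blank window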
# KCNQ2 W236L pot = rat KCNQ2 W236L mutant potentiation by KCNQ2 potentiators. shares compounds with KCNQ2 enhance. CHO KCNQ2-W236L, automated patch clamp current. current increase over 3SD of negative controls (%), hits give high values, % at 25 µM. actives 10% (n = 940);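 active = current increase at least 3 SD of the untreated controls above them in both duplicate recordings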
# * hit, by the source's call; i = inactive; · = no result given. Most compounds without a hit are left out; they make up all but 1.6% or so of the library.
SMILES,KCNQ2 inh,KCNQ2 enhance,Kir21 conf inh,HEK293 Tl flux,others
CCCCN(CCCC)c1ccc(C(=O)c2ccccc2C(=O)O)c(O)c1,i,8.9*,i,i,CHO-K1 Tl ctr=-7;KCNQ1 sel pot=-22;KCNQ2 pot confirm=-2;Kir21 spec=-38;KCNQ2 W236L pot=i
Cc1cc(NCCOCCO)n2ncc(-c3ccc(Cl)cc3)c2n1,i,6.2*,i,i,CHO-K1 Tl ctr=2.2*;KCNQ1 sel pot=-11;KCNQ2 pot confirm=4.4*;Kir21 spec=-44;KCNQ2 W236L pot=i
O=[N+]([O-])c1ccc(Cn2cc(-c3cccc(C(F)(F)F)c3)nn2)cc1,i,·,·,·,
Cc1cc(N2CCCCC2C)nc(-c2ccccc2O)n1 (stereo not drawn),i,·,·,·,
CC(C)c1nc(SCC(=O)N2CCCCCC2)c2c(=O)n(C)c(=O)n(C)c2n1,i,17*,i,i,CHO-K1 Tl ctr=6.8*;KCNQ1 sel pot=-11;KCNQ2 pot confirm=54*;Kir21 spec=-20;KCNQ2 W236L pot=i
c1ccc2c(c1)CCN(c1ncnc3c1[nH]c1ccccc13)C2,i,·,·,·,
COC(=O)C1=C(C)N(Cc2ccccc2)C(=NCCc2cccnc2)N[C@H]1c1ccccc1,i,2.6,i,i,
O=C(NCc1cccnc1)/C(=C\c1ccc(-c2ccc(Br)cc2)o1)S(=O)(=O)c1ccccc1,i,·,·,·,
Cc1ccc([N+](=O)[O-])c(OCCCN2CCC(Cc3ccccc3)CC2)c1,i,·,·,·,
CC(Oc1ccccc1)C(=O)N=C1SC2CS(=O)(=O)CC2N1CCc1ccccc1 (stereo not drawn),i,2.6,·,·,
CCCCc1nc(SCC(=O)N2CCCC2)c2c(=O)n(C)c(=O)n(C)c2n1,i,8.2*,i,i,CHO-K1 Tl ctr=-22;KCNQ1 sel pot=-11;KCNQ2 pot confirm=38*;Kir21 spec=-34;KCNQ2 W236L pot=i
O=S(=O)(NCCc1ccccn1)c1ccc(F)c(F)c1,i,6.1*,i,i,CHO-K1 Tl ctr=3.1*;KCNQ1 sel pot=-14;KCNQ2 pot confirm=-7;Kir21 spec=-36;KCNQ2 W236L pot=i
COCCCNC(=O)CNC(=S)N(Cc1ccccc1F)C1CCCCC1,i,·,·,·,
CC1(C)CC1C(=O)Nc1ccc([N+](=O)[O-])cc1Br (stereo not drawn),i,1.4,·,·,
COc1ccc(NC(=O)CS(=O)(=O)c2cn(CC(=O)N3CCCC3)c3ccccc23)c(OC)c1,i,1,·,·,
CCOC(=O)c1cnc2ccccc2c1Nc1cccc(C(=O)O)c1,i,2,·,·,
O=C(CC1OCC2CCCN2C1=O)Nc1ccc([N+](=O)[O-])cc1 (stereo not drawn),i,·,·,·,
COc1ccc(OC(C)C(=O)NCCC2=CCCCC2)cc1 (stereo not drawn),i,·,48%*,i,
O=C(CN1CCCCC1)NNc1nc(-c2ccccc2)c2cc(Cl)ccc2n1,i,11*,i,i,CHO-K1 Tl ctr=-15;KCNQ1 sel pot=-19;KCNQ2 pot confirm=15*;Kir21 spec=-35;KCNQ2 W236L pot=i
CCOc1ccc(S(=O)(=O)NCCC(=O)N(C)CC(=O)Nc2ccc(N3CCOCC3)cc2)cc1,i,·,·,·,
COCCn1c(SCCOc2ccccc2)nc2ccccc2c1=O,i,·,·,·,
CCOc1ccc(/C(C)=N/NC(=O)c2nnn(-c3nonc3N)c2-c2cccs2)cc1,i,·,·,·,
COc1ccccc1CNC(=O)CSCc1cnn(-c2ccccc2)c1-n1cccc1,i,·,i,i,
CC(=O)N(CCC(c1ccccc1)c1ccco1)Cc1cccs1 (stereo not drawn),-7.8*,-7.8,47%*,i,
CC(=N\NC(=O)c1ccccc1)/C(=N/O)C(=O)Nc1ccccc1,i,·,·,·,
SMILES,KCNQ2 inh,KCNQ2 enhance,Kir21 conf inh,HEK293 Tl flux,others
O=c1ccsn1Cc1ccccc1,i,5.7*,·,·,CHO-K1 Tl ctr=-18;KCNQ1 sel pot=-17;KCNQ2 pot confirm=-4;Kir21 spec=-63
S=C(NCc1ccccc1)NC1CCCc2ccccc21 (stereo not drawn),i,·,i,i,
O=C(CN1CCN(S(=O)(=O)N2CCOCC2)CC1)Nc1cc(Cl)ccc1Cl,i,·,·,·,
CN(C)CCOCCOc1ccc(Cl)cc1C(C)(C)C,i,·,34%*,i,
CC1=CC(C)(C)n2c(O)c(N=N)c3c(C)ccc1c32,i,5.3*,i,i,CHO-K1 Tl ctr=54*;KCNQ1 sel pot=-9;KCNQ2 pot confirm=-15;Kir21 spec=-21
COc1ccc(C(CCNCc2ccccc2)c2ccc(F)cc2)cc1 (stereo not drawn),i,·,·,·,
COc1ccc(C(=O)OC(COc2ccccc2)Cn2ccnc2)cc1 (stereo not drawn),i,·,54%*,i,
Cc1ccc(NC(=S)NC(=O)c2sc3ccccc3c2Cl)c(C(=O)O)c1,i,14*,i,i,CHO-K1 Tl ctr=2.0*;KCNQ1 sel pot=-15;KCNQ2 pot confirm=29*;Kir21 spec=-20;KCNQ2 W236L pot=i
Cc1ccc(C(=O)CSC2=C(C#N)C(c3ccco3)C3=C(CCCC3=O)N2)cc1 (stereo not drawn),i,6.6*,i,i,CHO-K1 Tl ctr=0.0*;KCNQ1 sel pot=5.9*;KCNQ2 pot confirm=-7;Kir21 spec=-30
O=C(/C=C/c1ccccc1)n1cnnc1SC/C=C/c1ccccc1,i,·,i,i,
O=C(O)CCCC(=O)N1N=C(c2ccccc2)CC1c1cccs1 (stereo not drawn),i,·,·,·,
CC1CC2(CCCCC2)Nc2ccc3ccccc3c21 (stereo not drawn),i,·,·,·,
CCn1c(CC(=O)Nc2ccc(C)cc2)nnc1SCC(=O)NCc1ccccc1,i,·,·,·,
O=C(Nc1ccc([N+](=O)[O-])cc1Br)c1cc2ccccc2nc1Cl,i,0.48,·,·,
CC1CC(C)CN(C(=O)c2cc(-c3ccncc3)nc3ccccc23)C1 (stereo not drawn),i,·,·,·,
O=C(CC12CC3CC(CC(C3)C1)C2)Nc1cccc2ncccc12,i,11*,i,i,CHO-K1 Tl ctr=-17;KCNQ1 sel pot=-16;KCNQ2 pot confirm=45*;Kir21 spec=-28;KCNQ2 W236L pot=i
Cc1ccnc(NC(=O)C23CC4CC(CC(C4)C2)C3)c1,i,9.7*,i,i,CHO-K1 Tl ctr=-8;KCNQ1 sel pot=-13;KCNQ2 pot confirm=33*;Kir21 spec=-18;KCNQ2 W236L pot=i
CCOC(=O)C1CCN(C(=O)C(=O)Nc2ccc3nc4n(c(=O)c3c2)CCCCC4)CC1,i,·,·,·,
COc1ccc(C(=O)Nc2ccc(NC(=O)C3CC3)nc2)cc1,i,·,·,·,
CC(=O)N1c2ccc(N=Cc3cc(Br)cc(Br)c3O)cc2CC1C (stereo not drawn),i,12*,i,i,CHO-K1 Tl ctr=-16;KCNQ1 sel pot=43*;KCNQ2 pot confirm=14*;Kir21 spec=-33;KCNQ2 W236L pot=i
Cc1cc(-c2ccc(C(C)C)c(S(=O)(=O)N3CCN(c4ccccc4)CC3)c2)on1,i,·,·,·,
CCn1nc([N+](=O)[O-])c2c(-c3nc4ccccc4o3)c(N)n(CCCOC)c2c1=O,i,2.6,·,·,
CN(C)CCCN(C(=O)c1ccc(Br)s1)c1nc2cc3c(cc2s1)OCCO3,i,·,i,i,
C/C(Cc1ccccc1)=N\NC(=O)c1ccc(F)cc1,i,2.8,·,·,
CCc1ccc(Nc2cc(C)nc3ncnn23)cc1,i,1.4,·,·,
Cc1ccc(Nc2cc(C)nn2-c2nc(C)cc(C)n2)cc1,i,2,·,·,
COCCCNCCCCOc1ccc(OCc2ccccc2)cc1,i,0.41,·,·,
